# Assay outcomes deposited in PubChem BioAssay by The Scripps Research Institute Molecular Screening Center.
# M1 PAM parental – nonselective activator or artifact in parental CHO-K1 calcium assay. activation, % at 3 µM. ATP EC20, Fluo-8 calcium fluorescence; 0% at ATP EC20, 100% at ATP max. hit rate 0.02% among 360,000. AID 602247;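 active means activation above the run cutoff, the mean activation of all test compounds plus 3 SD, cut at about 40% in these data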;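 further: peak over basal fluorescence ratio in a 140 s read after ATP addition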
# CHO-K1 Ca ag – M1 agonist counterscreen hit in parental CHO-K1 cells. Fluo-8 calcium fluorescence; scaled to maximal ATP response, vehicle zero. activation, % at 3 µM. hit rate 0.48% among 360,000; in the data active means activation above about 15%;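 further: untransfected CHO-K1 host cells lacking M1 receptor as counterscreen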
# CHRM1 agonist – human M1 muscarinic receptor agonism | P11229 | CHO-K1 hM1, Fluo-8 calcium fluorescence, agonist mode; 0% DMSO, 100% acetylcholine EC100 | activation, % at 3 µM | hit rate 0.33% among 360,000;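 active means activation above the run's mean compound activation plus 3 SD, cut at about 16% in these data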;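 further: peak over basal fluorescence ratio within a 140 s kinetic read after compound addition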
# Target sequence (P11229 whole entry, looked up): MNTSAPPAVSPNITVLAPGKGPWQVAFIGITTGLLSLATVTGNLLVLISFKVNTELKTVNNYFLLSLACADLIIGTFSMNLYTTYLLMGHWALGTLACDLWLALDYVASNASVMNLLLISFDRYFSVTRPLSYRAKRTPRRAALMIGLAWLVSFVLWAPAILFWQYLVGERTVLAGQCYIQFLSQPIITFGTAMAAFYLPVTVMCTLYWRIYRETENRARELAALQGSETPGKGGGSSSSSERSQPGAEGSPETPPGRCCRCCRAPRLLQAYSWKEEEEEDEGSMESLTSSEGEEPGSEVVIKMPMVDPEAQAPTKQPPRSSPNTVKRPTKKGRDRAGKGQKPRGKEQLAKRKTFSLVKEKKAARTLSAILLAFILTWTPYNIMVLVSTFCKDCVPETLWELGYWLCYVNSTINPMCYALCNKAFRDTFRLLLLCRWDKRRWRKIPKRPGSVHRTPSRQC
# M1 antag – human CHRM1 antagonism; P11229; CHO-K1 hM1, Fluo-8 calcium fluorescence, ACh EC80 antagonist; inhibition, % at 3 µM; hit rate 1.3% among 360,000; AID 588852;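 active means percent inhibition above its own plate's cutoff, namely the mean of that plate's compound wells plus 3 SD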;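 further: peak over basal fluorescence ratio during 140 s after agonist addition; 0% = ACh EC80 plus DMSO and 100% = DMSO alone without agonist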
# CHRM1 PAM – potentiates human M1 receptor response to acetylcholine. P11229. CHO-K1 hM1, Fluo-8 calcium fluorescence, ACh EC20; 0% = ACh EC20, 100% = maximal ACh. activation, % at 3 µM. hit rate 0.088% among 360,000. AID 588819; in the data active means activation above about 19%, passing the limit was not always enough
# CHO-K1 Ca antag – nonselective inhibitor or artifact in parental CHO-K1 cells; AID 602250; hit rate 0.6% among 360,000; inhibition, % at 3 µM; ATP-induced calcium, Fluo-8 fluorescence;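 active means inhibition above a per-plate cutoff, the plate's mean sample inhibition plus 3 SD, cut at about 24% in these data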;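 further: 0% = DMSO plus EC80 ATP and 100% = DMSO alone without ATP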
# An asterisk follows results filed as active; x = not tested or not shown. An excerpt weighted towards active compounds, which were near 2.3% of everything screened.
SMILES,M1 PAM parental,CHO-K1 Ca ag,CHRM1 agonist,M1 antag,CHRM1 PAM,CHO-K1 Ca antag
O=C(CN1C(=O)/C(=C/c2ccc(F)cc2)SC1=S)NC1CCS(=O)(=O)C1 (stereo unspecified),-11.9,-0.3,-1.6,-1.6,5.6,16.7
Cn1c(SCC(=O)N2CCN(S(=O)(=O)c3ccccc3)CC2)nc2ccccc21,-7.0,3.5,-4.9,8.3,-10.7,-12.2
CCOc1cccc(-c2c(C(=O)N/N=C(\C)c3cccs3)nnn2-c2nonc2N)c1,28.8,6.4,31.5*,-0.3,3.8,-17.4
COc1ccc(N2CCN(Cc3nc4c(c(=O)n(C)c(=O)n4C)n3CCc3ccccc3)CC2)cc1,-4.7,-0.2,5.1,-14.7,9.7,26.8*
CCOc1ccccc1C(=O)NC1CC2CCCC(C1)N2Cc1ccc(C)cc1 (stereo unspecified),1.4,-0.3,-9.3,42.9*,-23.8,-4.3
CC(/C=N/NC(=O)c1sc(N)nc1C)=C\c1ccccc1,18.1,1.8,25.1*,-2.9,8.0,-11.9
CC(C)(C)NC(=O)c1ccccc1-c1nc2ccccc2s1,9.4,33.5*,18.0*,-5.2,5.3,0.5
COc1cc(/C=N/NC(=O)c2nnn(-c3nonc3N)c2C)ccc1OCc1ccc(Cl)cc1,11.1,0.8,-2.0,-11.2,5.5,-15.0
O=C(CN1C(=O)CSc2ccc(S(=O)(=O)N3CCOCC3)cc21)NCCCN1CCOCC1,-7.6,0.3,-3.3,-1.3,4.0,-1.4
CC(C)(C)c1ccc(S(=O)(=O)N2CCSC2)cc1,-2.4,0.6,-14.8,39.1*,-26.3,11.4
COc1ccc(C(=O)N2CCOC2CNC(=O)C(=O)NCc2ccccc2)cc1 (stereo unspecified),11.0,0.2,-4.4,-12.8,2.4,-6.5
COCc1c(C(=O)OCC(=O)N2CCCC2=O)oc2ccccc12,8.0,0.1,-2.2,-17.5,19.2,-0.1
CC(C)Cn1c(N)c(C(=O)COC(=O)Cc2cccc(C(F)(F)F)c2)c(=O)n(C)c1=O,-27.2,10.7,-2.1,37.9*,-18.0,22.6
O=C1c2cccc3c([N+](=O)[O-])ccc(c23)C(=O)N1c1ccccn1,8.5,-0.1,-4.7,20.1,-3.1,10.4
CC(=O)Nc1ccc(S(=O)(=O)Nc2cccc3[nH]ncc23)cc1,-16.7,12.9,-8.1,-4.5,5.9,30.9*
NC(=O)c1cccnc1Oc1ccccc1,-14.8,0.3,-2.0,-12.7,17.7,4.1
COc1ccccc1NC(=S)NCC1CCCO1 (stereo unspecified),-14.4,-0.6,-2.9,4.6,-1.6,24.4*
COc1ccc(NC(=O)Nc2ccc(F)c(Cl)c2)cc1,2.2,14.5,-1.6,10.3,-10.6,17.8
N#Cc1ccccc1OCC(=O)OCC(=O)Nc1ccc2c(c1)OCO2,9.7,0.2,-3.0,-4.0,7.7,-13.9
O=C(C1CCN(S(=O)(=O)c2cccc3nsnc23)CC1)N1CCn2c1nc1ccccc12,8.2,3.0,17.3*,-26.2,11.9,-13.3
CCCN(C(=O)Cc1ccc(S(=O)(=O)N2CCOCC2)s1)c1c(N)n(Cc2ccccc2)c(=O)[nH]c1=O,-8.7,0.8,-2.4,11.8,-3.7,-5.8
COc1ccccc1CNc1ncc(-c2ccc(F)cc2)n1C,-24.6,0.1,-10.7,44.5*,-25.5,9.4
COc1cccc(-c2ccc(NC(=O)C3CCCN(Cc4cnc(C)n4C)C3)cc2)c1 (stereo unspecified),16.1,6.2,-4.2,28.0,-17.8,-5.8
Cc1ccc(Nc2ccc(-n3ccnc3)nn2)cc1C,3.2,-0.1,-4.5,-9.1,2.4,-6.6
O=C(Cc1c(Cl)cccc1Cl)OCC(=O)c1ccc[nH]1,-10.5,2.0,-5.0,22.1,-11.4,-6.5
SMILES,M1 PAM parental,CHO-K1 Ca ag,CHRM1 agonist,M1 antag,CHRM1 PAM,CHO-K1 Ca antag
COc1cccc(C2SCC(=O)N2c2ccc(Br)cc2)c1OC (stereo unspecified),13.4,-0.2,-10.9,73.6*,-26.9,-9.4
CC[N+](C)(C)CCN(Cc1ccc(Cl)cc1)c1ccccn1,-4.7,0.1,15.2,80.3*,-13.3,-2.1
CCN(CC)c1ccc2cc(-c3nnc(-c4ccncc4)o3)c(=O)oc2c1,16.5,18.9*,21.6*,7.8,-4.3,4.7
COCCCNc1c2c3c(cccc3[nH]c1=O)C(=O)c1ccccc1-2,-16.4,285.2*,263.6*,70.6*,-31.1,56.5*
CCCCCN1CC(=O)N2C(C)c3[nH]c4ccccc4c3C[C@H]2C1=O (stereo partly specified),-6.1,4.5,-5.5,-1.5,0.1,16.5
O=C1c2[nH]nc(-c3ccccc3O)c2C(c2ccc(F)cc2)N1Cc1ccco1 (stereo unspecified),25.6,0.9,1.2,-3.0,7.0,-8.2
COc1ccccc1Cn1c(=S)[nH]c2cc(C(=O)N3CCC(C(N)=O)CC3)ccc2c1=O,-14.1,0.3,-3.5,-5.5,5.9,2.1
CCOc1ccc(NC(=O)CN2CCN(C3c4ccccc4-c4ccccc43)CC2)cc1,2.2,0.4,-4.5,0.7,0.0,-4.4
CCOC(=O)c1ccc(NC(=S)N2CCC(C(N)=O)CC2)cc1,18.3,0.9,-10.3,8.3,-10.0,-6.7
CC(=O)NC(=S)Nc1ccc(NC(=S)NC(=O)c2cccs2)cc1,12.2,0.8,-1.2,-3.8,3.0,-5.2
FC(F)C(F)(F)c1cc(-c2ccc(Cl)cc2)n[nH]1,16.7,18.1*,15.8,11.5,-7.1,2.1
O=C(Nc1nnc([C@@H]2C[C@H](O)[C@@H](CO)O2)s1)c1cccc(Oc2ccccc2)c1,-3.2,0.3,-1.0,-10.7,7.7,-3.2
N#CC1=C(N)OC2=C(CCc3ccccc32)C1c1ccccc1Cl (stereo unspecified),13.1,0.1,-8.8,43.9*,-22.2,-10.3
CCOC(=O)C1=C(NC(=S)NC(=O)c2ccccc2)c2ccccc2CC1(C)CC (stereo unspecified),21.9,20.4*,-3.0,20.3,-4.0,-5.3
COc1cccc(CN(C)C(=O)c2cc(-c3ccc(OC)c(OC)c3)nc3ccccc23)c1,-3.8,4.9,-2.0,28.6,-2.7,15.1
CC(C)(C)c1ccc(C(=O)NC(=S)NNC(=O)c2cccs2)cc1,-16.3,85.3*,91.9*,26.7*,-27.9,10.5
CCOc1ccc(NCc2cccn2-c2nnc(N3CCC(C(=O)NCCCN4CCCCC4)CC3)s2)cc1,2.7,-0.2,-5.1,63.3*,-21.2,-10.6
OCCNCc1cc(Br)ccc1OCc1ccc(Cl)cc1,0.7,7.2,23.3*,4.1,-5.4,-28.7
C[C@@H]1CN([C@@H](C)CO)C(=O)CCCn2cc(nn2)CO[C@H]1CN(C)S(=O)(=O)c1ccc(-c2ccccc2)cc1,21.2,0.1,-5.5,-4.6,1.8,-9.7
